# Rows were chosen to be rich in hits. Some 0.27% of all compounds tested hit in one or more screens of this group.
# TRPV1 potentiator – enhances activation of the human vanilloid receptor TRPV1 | potentiation, % at 8.33 µM | AID 540277 | actives 0.02% (n = 320,000) | TRPV1-expressing cells, Fluo-8 calcium influx, capsaicin EC20 potentiation; in the data active = potentiation above about 80%; inconclusive = between about 30% and that limit; also: 0% is about no effect
#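 Fluo-8 calcium influx in TRPV1-expressing cells, kinetic read (ex 480/em 520 nm). Compound added and read 3 min for agonist activity, followed by capsaicin at EC20 final and 2 min further read for enhancement.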
# TRPML1 inh – inhibitors of human TRPML1 channel; Q9GZU1; TRPML1-inducible cells, Ca2+ dye fluorescence, FDSS; stronger effect = lower value; inhibition of EC80 agonist-evoked calcium signal; activity change, negative = inhibition, % (concentration not given with the values); actives 0.02% (n = 390,000); AID 624415; in the data active = activity change below about -50%; inconclusive = between about -30% and that limit;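 also: stimulus is agonist 54-4 at its EC80 concentration; % is scaled to controls: 0 for no effect and ±100 for the full control effect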
# Target sequence (Q9GZU1 whole entry, looked up): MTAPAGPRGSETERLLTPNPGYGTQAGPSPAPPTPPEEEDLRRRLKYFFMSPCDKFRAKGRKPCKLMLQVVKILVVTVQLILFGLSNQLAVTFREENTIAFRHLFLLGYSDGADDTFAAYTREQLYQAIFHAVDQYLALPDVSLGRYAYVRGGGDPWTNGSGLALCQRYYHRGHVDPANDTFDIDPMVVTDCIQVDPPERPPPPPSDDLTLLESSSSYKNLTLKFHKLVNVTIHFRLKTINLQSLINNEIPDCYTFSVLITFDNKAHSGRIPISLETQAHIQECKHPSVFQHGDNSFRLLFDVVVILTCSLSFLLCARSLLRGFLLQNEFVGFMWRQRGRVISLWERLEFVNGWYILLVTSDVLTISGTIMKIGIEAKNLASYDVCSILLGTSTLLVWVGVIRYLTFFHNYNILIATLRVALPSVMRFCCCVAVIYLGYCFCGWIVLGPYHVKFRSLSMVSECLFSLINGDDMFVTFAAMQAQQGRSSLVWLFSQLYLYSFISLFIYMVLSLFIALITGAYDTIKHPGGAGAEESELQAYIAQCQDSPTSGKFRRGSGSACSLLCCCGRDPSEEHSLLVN
#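 Calcium fluorescence in TRPML1-DL cells induced overnight with Tet: a 110 s read after compound pin addition, then a 110 s antagonist read after challenge with 54-4 at 4 uM final (EC80).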
# TRPML1 ag – activates the human TRPML1 channel. AID 624414. Q9GZU1. TRPML1-expressing cells, Ca2+ dye fluorescence, FDSS. activation, % (concentration not given with the values). actives 0.12% (n = 410,000); in the data active = activation above about 50%; inconclusive = mostly about 30% to 49%; also: 0% is about no effect
#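 Tetracycline-induced TRPML1-DL cells are seeded and incubated overnight before loading with a no-wash Ca2+ dye and quencher. Agonist activity is taken from the 110 s fluorescence read following compound pin-transfer on an FDSS, before EC80 54-4 challenge.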
# TRPV1 ag – activates the human vanilloid receptor TRPV1 | activation, % at 8.33 µM | actives 0.19% (n = 320,000) | AID 540275 | TRPV1-expressing cells, Fluo-8 calcium influx, agonist mode | Q8NER1; in the data active = activation above about 80%; inconclusive = between about 30% and that limit; also: 0% is about no effect
#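 TRPV1-expressing cells were cultured overnight at 35.5C and loaded with Fluo-8 calcium dye for 40 to 90 min at room temperature. After a 10 s baseline, compound was added and calcium influx was read kinetically for 3 min (ex 480/em 520 nm).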
# * marks the source's active call; other numbers are inactive results; ? = inconclusive; · = not tested or not shown.
SMILES,TRPV1 potentiator,TRPML1 inh,TRPML1 ag,TRPV1 ag
CCc1nc(=O)c(-c2ccccc2)c(C)n1-c1ccccc1,25,-53*,2,0
CCC(=O)N(CCc1ccccc1)Cc1cc2cccc(C)c2[nH]c1=O,22,·,·,88*
CC(C)c1ccc(NC2CCCN(C(=O)c3cc(C(C)C)[nH]n3)C2)cc1 (centres undefined),-50,-4,-1,-3
COCCN(Cc1cc2cccc(C)c2[nH]c1=O)C(=O)c1ccccc1,3,11,1,-2
COC(=O)[C@]12C(=O)NC[C@H](CN1c1ccc(C(F)(F)F)cc1)N2C,·,-4,0,·
Cc1cc(N2CCCC(C(=O)Nc3ccc4c(c3)CCC4)C2)n2ncnc2n1 (centres undefined),10,-8,0,93*
CCC(C)NS(=O)(=O)c1ccc(N2CCCCS2(=O)=O)cc1 (centres undefined),·,2,-1,·
O=S(=O)(Nc1ccccc1N1CCCCC1)c1ccc(Cl)s1,-29,-24,97*,15
Cc1ccc(C)c(N2CCN(S(=O)(=O)c3c(C(=O)N4CCC(C)CC4)c(C)n(C)c3C)CC2)c1,·,-13,55*,·
CCCCSc1nnc2c(n1)OC(c1ccc(C)s1)Nc1ccccc1-2 (centres undefined),·,0,1,·
CCOC(=O)CC1COCCN1C(=O)c1ccc2oc(Cc3ccccc3)nc2c1 (centres undefined),-5,15,0,1
CC(=O)c1ccc(Nc2ncnc3c2oc2ccccc23)cc1,-11,5,1,88*
CC(=O)NC1CCCc2c1cnn2-c1ccc(C(C)(C)C)cc1 (centres undefined),-10,-15,-1,?
Cc1ccc(S(=O)(=O)N2CCCCC2)cc1NC(=O)CSc1nnc(C2CC2)n1N,·,-6,0,·
COC(=O)c1ccc(CNC(=O)COC(=O)CCC2CCCC2)cc1,-27,-5,1,84*
O=C1c2ccccc2CN1CCSC(=S)N1CCSCC1,9,·,·,90*
CCC(=O)OC1=C(C(C)=O)N(Cc2ccccc2)S(=O)(=O)c2ccccc21,·,11,1,·
CCOc1ccc(CNC(=O)CN2N=C(c3ccccc3)CCC2=O)cc1OC,·,10,1,·
Cc1ccc(S(=O)(=O)C(CNC(=O)C(=O)NCCc2ccc(Cl)cc2)c2cccs2)cc1 (centres undefined),·,13,2,·
CC1CCN(C(=O)c2cnn(-c3cccc(Cl)c3)c2C2CCN(C(=O)OC(C)(C)C)CC2)CC1,·,0,0,·
Cc1ccc(NC(=O)CN2C(=O)COc3ccc(S(=O)(=O)NC4CCCC4)cc32)cc1N(C)C,·,9,1,·
Cc1cc(O)ccc1C1(c2ccc(O)cc2C)OC(=O)c2ccccc21,15,22,0,2
CCOC(=O)c1nc2sc3c(c2c(=O)n1C(C)C(=O)OCC)CCCC3 (centres undefined),8,6,2,80*
COc1cc(Cl)c(C)cc1NC(=O)c1cnc(N2CCOCC2)c2ccccc12,·,-30,?,·
CCc1ccc(S(=O)(=O)c2cn(CC(=O)Nc3ccc(F)c(Cl)c3)c3ccccc3c2=O)cc1,·,10,0,·
SMILES,TRPV1 potentiator,TRPML1 inh,TRPML1 ag,TRPV1 ag
Cc1cc(C)cc(N2Cc3ccccc3C2)c1,-12,1,0,8
Cc1cccc(C)c1NC(=O)c1ccc(-c2ccc(Cl)cc2Cl)o1,5,64,3,-2
O=C(Cc1cccs1)Nc1cccc(-c2nnc(-c3ccco3)o2)c1,89*,20,1,?
CC(=O)c1ccc(N2CCN(C(=O)Nc3ccc(C)cc3)CC2)cc1,0,-24,2,94*
COc1ccc(-n2nc(C(=O)NCC(=O)NCCCN3CCC(C)CC3)c3ccccc3c2=O)cc1Cl,0,8,-1,-3
CCN(CC)c1ccc2cc(-c3nnc(-c4cccc(Cl)c4)o3)c(=O)oc2c1,·,-20,62*,·
N#Cc1nc(-c2ccc(OCc3ccccc3Cl)cc2)oc1N1CCCCCC1,·,·,-1,·
O=C1c2cccnc2C(=O)N1C1CCCCC1,13,-11,1,-1
O=C1c2cccc3c(O)ccc(c23)C(=O)N1Cc1ccccc1,-7,0,97*,?
CC1CCN(CCOc2ccc(C(=O)c3ccccc3)cc2)CC1,81*,-14,0,1
NC(=O)C1CCN(C(=O)CCSCc2ccc(Cl)c(Cl)c2)CC1,14,17,0,88*
Cc1ccc(CSCC(=O)NCc2ccc(F)cc2)cc1,-2,-14,-1,82*
CC(=O)c1c(C)oc2c1cc(NS(=O)(=O)c1ccc(C(C)(C)C)cc1)c1ccccc12,·,-25,28,·
Cc1ccc(C2/C(=C(\O)c3c(C)nc4ccccn34)C(=O)C(=O)N2CCN(C)C)o1 (centres undefined),-5,-56*,0,2
Cc1ccc(NC(=O)c2oc3ccccc3c2NC(=O)C2CC2)cc1,9,-6,1,?
COc1cc(CCC(O)CC(=O)CCc2ccccc2)ccc1O (centres undefined),14,·,·,84*
N#Cc1cccc(NC(=O)CSc2ccc3c4c(cccc24)C(=O)c2ccccc2-3)c1,-8,-15,80*,5
CCOC(=O)c1[nH]c(C)c(C(=O)c2ccc(C)cc2)c1C,0,1,2,90*
CC(C)NC(=O)C1CCC(Cn2c(=O)c3sccc3n(CC(=O)NCc3ccccc3)c2=O)CC1 (centres undefined),·,17,0,·
Cc1ncoc1C(=O)NC1CC(C)(C)Cc2c1cnn2-c1ccc(F)cc1 (centres undefined),2,-2,0,85*
CC(C)(C)c1ccc(C(=O)Nc2cccc(-n3cnnn3)c2)cc1,-1,8,0,80*
Cc1ccc(-c2nc(SCC(=O)NCc3ccco3)c3c(=O)n(C)c(=O)n(C)c3n2)cc1,·,-28,-1,·
CCc1nc(Nc2ccc3c(c2)OCCO3)c2oc3ccccc3c2n1,-6,0,2,89*
Cc1cc(C)nc(/N=C(\N)Nc2ccc(OCc3ccccc3)cc2)n1,-4,5,81*,30
Cc1ccc(S(=O)(=O)Nc2ccccc2N2CCCCC2)cc1,·,-3,76*,·
SMILES,TRPV1 potentiator,TRPML1 inh,TRPML1 ag,TRPV1 ag
CC(=O)Nc1ccc(N/C(N)=N/c2nc(C)cc(C)n2)cc1,4,-2,1,3
FC(F)Sc1ccc(Nc2ncnc3nc[nH]c23)cc1,17,9,2,83*
CC(C)n1cc(C(=O)c2ccccc2O)cc(C#N)c1=O,9,11,0,-1
Cc1c(OCC(=O)N2CCC(C(=O)O)CC2)ccc2c1oc(=O)c1ccccc12,?,·,·,-1
Cc1cc(Cl)ccc1NC(=S)NCc1ccccc1,-29,4,-1,?
CCOC(=O)[C@H]1[C@H]2COc3ccccc3[C@@H]2N2C(=O)c3ccccc3NC(=O)[C@@]12C,11,-15,0,?
O=C(NCc1ccccc1)[C@@H]1C[C@H]1[C@@H](NP(=O)(c1ccccc1)c1ccccc1)c1ccccc1,-2,-25,-1,91*
Cc1ccc(NC(=O)C2=CCN(S(=O)(=O)c3ccc(F)cc3)CC2)c(C)c1,-14,-19,1,?
COc1ccc(N2CCN(C(c3ccccc3OC)c3nnnn3C3CCCC3)CC2)cc1 (centres undefined),-1,?,79*,4

# Screening data deposited in PubChem by National Center for Advancing Translational Sciences (NCATS).
